Source: PubChem BioAssay (EPA / NIEHS)
Records with an inconclusive call do not appear. Activity calls are given as the source filed them. How the source made its calls, unless noted: active means hit-call score of the fitted dose curve at least 0.9, where 1 is the maximum; inconclusive means response in the unintended direction; inactive means score below 0.9.

Key:
[1] = ATG_TCF_b_cat_CIS: Attagene CIS-FACTORIAL HepG2 Assay for human T-Cell-Factor with beta-catenin (TCF/b-cat) (AID 2282965; active means hit-call score of the fitted dose curve at least 0.9, where 1 is the maximum; inactive means score below 0.9); conditions: HepG2 TCF/beta-catenin cis-reporter transcription, actives raise or lower the signal
Outline: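 HepG2 cells transiently transfected with cis-promoter-driven multiplexed reporter units; reporter mRNA measured 24 h after dosing by RT-PCR, FAM labelling, HpaI digestion and capillary electrophoresis. Bidirectional fitting relative to DMSO baseline.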

[2] = ATG_TAL_CIS: Attagene CIS-FACTORIAL HepG2 Assay for human TAL Basal Promoter (AID 2282966; active means hit-call score of the fitted dose curve at least 0.9, where 1 is the maximum; inactive means score below 0.9;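 further: background control endpoint measuring basal TAL promoter reporter mRNA not a specific factor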); conditions: HepG2 Attagene cis-factorial TAL promoter reporter; actives raise or lower the signal
Outline: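 In this cell-based multiplex, HepG2 liver cells bearing cis-promoter reporter constructs are dosed for 24 hours. Total RNA is reverse-transcribed and amplified, labelled fragments are sized by capillary electrophoresis, and signal changes are fitted bidirectionally versus DMSO.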

[3] = ATG_TGFb_CIS: Attagene CIS-FACTORIAL HepG2 Assay for human Transforming Growth Factor (TGF) (AID 2282967; active means hit-call score of the fitted dose curve at least 0.9, where 1 is the maximum; inactive means score below 0.9); conditions: HepG2 Attagene CIS TGFb reporter, mRNA transcription; actives raise or lower the signal
Outline: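 Liver HepG2 line, cis-factorial reporter panel, 24 h dosing. Quantitation: RT-PCR products labeled with 6-FAM, cut with HpaI, resolved by capillary electrophoresis; DMSO-referenced bidirectional analysis.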

[4] = ATG_VDRE_CIS: Attagene CIS-FACTORIAL HepG2 Assay for human Vitamin D Receptor Element (VDRE) (AID 2282968; active means hit-call score of the fitted dose curve at least 0.9, where 1 is the maximum; inactive means score below 0.9); conditions: HepG2 VDRE cis-reporter transcription, actives raise or lower the signal
Outline: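 Transiently transfected HepG2 cells carrying cis-regulated reporter transcription units were exposed for 24 h. Reporter mRNA was measured by RT-PCR with fluorescent labelling and capillary electrophoresis, and fitted in both directions against DMSO.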

[5] = biological target: Estrogen receptor (Homo sapiens) (UniProt P03372); assay: ATG_ERa_TRANS: Attagene TRANS-FACTORIAL HepG2 Assay for human Estrogen Receptor alpha (ERa) (AID 2282970); conditions: HepG2 Attagene TRANS ERa GAL4 reporter, mRNA
Estrogen receptor (Homo sapiens), sequence (P03372 whole entry, looked up, the tested form may be a part): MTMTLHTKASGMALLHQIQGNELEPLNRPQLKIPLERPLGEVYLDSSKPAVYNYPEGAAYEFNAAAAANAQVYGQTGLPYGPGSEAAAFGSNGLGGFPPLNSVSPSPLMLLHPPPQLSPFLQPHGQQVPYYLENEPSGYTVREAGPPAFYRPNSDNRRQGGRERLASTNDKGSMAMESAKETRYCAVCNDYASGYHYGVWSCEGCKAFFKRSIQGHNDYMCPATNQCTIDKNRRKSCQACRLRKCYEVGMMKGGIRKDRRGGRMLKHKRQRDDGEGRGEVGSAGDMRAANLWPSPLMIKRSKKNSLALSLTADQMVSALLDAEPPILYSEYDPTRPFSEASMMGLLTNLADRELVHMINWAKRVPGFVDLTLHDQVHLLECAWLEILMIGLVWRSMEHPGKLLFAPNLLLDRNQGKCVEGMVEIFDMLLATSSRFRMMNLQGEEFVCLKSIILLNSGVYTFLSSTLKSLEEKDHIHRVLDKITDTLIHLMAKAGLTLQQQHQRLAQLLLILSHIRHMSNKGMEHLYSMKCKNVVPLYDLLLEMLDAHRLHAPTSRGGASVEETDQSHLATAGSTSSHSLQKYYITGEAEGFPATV
Outline: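 After 24 h of compound treatment, RNA from HepG2 cells bearing transfected GAL4-UAS reporter constructs is converted to cDNA, amplified and fluorescently labelled. Capillary electrophoresis resolves the ERa-linked reporter; DMSO serves as negative control.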

[6] = biological target: Steroid hormone receptor ERR1 (Homo sapiens) (UniProt P11474); assay: ATG_ERRa_TRANS: Attagene TRANS-FACTORIAL HepG2 Assay for human Estrogen-Related Receptor alpha (ERRa) (AID 2282971); conditions: HepG2 Attagene TRANS reporter, ERRa transactivation
Steroid hormone receptor ERR1 (Homo sapiens), sequence (P11474 whole entry, looked up, the tested form may be a part): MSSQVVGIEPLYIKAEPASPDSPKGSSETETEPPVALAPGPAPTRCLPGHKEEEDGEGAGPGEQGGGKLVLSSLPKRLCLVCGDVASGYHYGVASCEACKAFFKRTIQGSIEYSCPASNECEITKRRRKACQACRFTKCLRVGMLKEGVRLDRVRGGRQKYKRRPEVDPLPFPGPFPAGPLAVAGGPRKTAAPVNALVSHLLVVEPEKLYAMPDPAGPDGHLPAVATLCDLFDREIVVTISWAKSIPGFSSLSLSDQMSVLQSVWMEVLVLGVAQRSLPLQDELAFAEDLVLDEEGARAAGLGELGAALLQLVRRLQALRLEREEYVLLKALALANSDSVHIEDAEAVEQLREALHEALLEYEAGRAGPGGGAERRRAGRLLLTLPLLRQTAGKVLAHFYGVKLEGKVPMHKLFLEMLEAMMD
Outline: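 Transfected HepG2, 24 h dosing, ERRa-Gal4 chimera driving GAL4-UAS reporter. Readout: reporter mRNA via RT-PCR plus capillary electrophoresis (fluorescence). Positive direction vs DMSO control.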

[7] = biological target: X-box-binding protein 1 (Homo sapiens) (UniProt P17861); assay: ATG_Xbp1_CIS: Attagene CIS-FACTORIAL HepG2 Assay for human X-box Binding Protein 1 (XBP1) (AID 2282972; active means hit-call score of the fitted dose curve at least 0.9, where 1 is the maximum; inactive means score below 0.9); conditions: HepG2 XBP1 cis-element reporter, Attagene multiplex; actives raise or lower the signal
X-box-binding protein 1 (Homo sapiens), sequence (P17861 whole entry, looked up): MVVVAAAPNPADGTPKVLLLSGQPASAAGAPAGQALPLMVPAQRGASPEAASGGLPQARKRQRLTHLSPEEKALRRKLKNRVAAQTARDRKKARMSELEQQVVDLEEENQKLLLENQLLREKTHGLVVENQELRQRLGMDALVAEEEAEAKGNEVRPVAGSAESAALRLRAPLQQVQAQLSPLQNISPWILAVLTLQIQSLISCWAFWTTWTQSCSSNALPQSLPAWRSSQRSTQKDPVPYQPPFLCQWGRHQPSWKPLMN
Outline: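 HepG2 cells transiently transfected with multiple cis-element reporter units report endogenous TF activity; 24 h exposure, then reporter mRNA measured by RT-PCR, 6-FAM labelling, HpaI digestion and capillary electrophoresis. Bidirectional fitting versus DMSO.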

[8] = ATG_M_19_TRANS: Attagene TRANS-FACTORIAL HepG2 Assay for M19 Transcription Factor (Internal Marker) (AID 2282974); conditions: HepG2 Attagene TRANS-FACTORIAL M19 internal marker reporter
Outline: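 Reporter mRNA induction was measured in transfected HepG2 cells 24 h after dosing. Endpoint fitted upward relative to DMSO and serves as a background control within the multiplexed TRANS panel.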

[9] = ATG_GAL4_TRANS: Attagene TRANS-FACTORIAL HepG2 Assay for GAL4 (Internal Marker) (AID 2282976); conditions: HepG2 Attagene TRANS GAL4 internal marker reporter
Outline: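 RT-PCR/capillary electrophoresis readout of reporter mRNA. HepG2, transient MRTU transfection (GAL4-UAS reporters), 24 h compound exposure. Background-control endpoint, positive direction vs DMSO baseline.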

[10] = biological target: Estrogen-related receptor gamma (Homo sapiens) (UniProt P62508); assay: ATG_ERRg_TRANS: Attagene TRANS-FACTORIAL HepG2 Assay for human Estrogen-Related Receptor gamma (ERRg) (AID 2282977); conditions: HepG2 Attagene TRANS reporter, ERRg transactivation;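 further: hits increase reporter signal over DMSO so potencies reflect activators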
Estrogen-related receptor gamma (Homo sapiens), sequence (P62508 whole entry, looked up, the tested form may be a part): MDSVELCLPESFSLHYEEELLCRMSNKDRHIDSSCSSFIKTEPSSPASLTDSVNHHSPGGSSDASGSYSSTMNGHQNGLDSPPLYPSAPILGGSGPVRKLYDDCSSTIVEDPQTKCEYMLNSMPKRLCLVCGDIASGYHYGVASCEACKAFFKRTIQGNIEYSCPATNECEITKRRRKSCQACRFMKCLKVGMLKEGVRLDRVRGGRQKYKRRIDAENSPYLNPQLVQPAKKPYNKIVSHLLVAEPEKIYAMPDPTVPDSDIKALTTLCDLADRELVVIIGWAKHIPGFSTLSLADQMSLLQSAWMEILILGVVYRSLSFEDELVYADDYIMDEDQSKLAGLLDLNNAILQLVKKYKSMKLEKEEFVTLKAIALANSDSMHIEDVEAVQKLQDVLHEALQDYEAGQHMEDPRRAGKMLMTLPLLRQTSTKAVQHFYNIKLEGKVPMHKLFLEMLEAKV
Outline: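 Transfect HepG2 with multiple GAL4-UAS reporter transcription units; dose chemicals 24 h; isolate RNA, reverse-transcribe with oligo(dT), PCR-amplify, label with 6-FAM, digest with HpaI; size fragments by capillary electrophoresis. DMSO serves as negative control.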

[11] = biological target: Bile acid receptor (Homo sapiens) (UniProt Q96RI1); assay: ATG_FXR_TRANS: Attagene TRANS-FACTORIAL HepG2 Assay for Farnesoid X Receptor (FXR) (AID 2282979); conditions: HepG2 Attagene TRANS FXR-GAL4 reporter transcription;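 further: hits raise reporter mRNA above DMSO so AC50 marks FXR activation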
Bile acid receptor (Homo sapiens), sequence (Q96RI1 whole entry, looked up, the tested form may be a part): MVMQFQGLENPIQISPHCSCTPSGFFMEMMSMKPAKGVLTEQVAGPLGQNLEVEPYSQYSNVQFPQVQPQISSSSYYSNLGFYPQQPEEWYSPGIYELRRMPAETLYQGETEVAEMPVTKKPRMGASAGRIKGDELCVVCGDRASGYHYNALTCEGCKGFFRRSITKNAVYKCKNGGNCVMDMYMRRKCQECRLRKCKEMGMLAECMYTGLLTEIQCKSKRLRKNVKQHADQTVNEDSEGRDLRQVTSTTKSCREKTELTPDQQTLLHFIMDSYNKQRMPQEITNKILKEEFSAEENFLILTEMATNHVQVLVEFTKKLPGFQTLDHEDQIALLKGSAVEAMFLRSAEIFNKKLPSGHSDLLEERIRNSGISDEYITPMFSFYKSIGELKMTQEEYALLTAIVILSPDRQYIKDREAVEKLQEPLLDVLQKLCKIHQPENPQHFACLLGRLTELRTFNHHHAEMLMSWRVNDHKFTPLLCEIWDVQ
Outline: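 Read-out: fluorescent reporter transcripts quantified by capillary electrophoresis after RT-PCR of total RNA. Source cells were HepG2 transiently carrying chimeric NR-GAL4 plus GAL4-UAS reporter units, dosed 24 h. Activity fitted upward relative to DMSO baseline.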

[12] = biological target: Hepatocyte nuclear factor 4-alpha (Homo sapiens) (UniProt P41235); assay: ATG_HNF4a_TRANS: Attagene TRANS-FACTORIAL HepG2 Assay for human Hepatocyte Nuclear Factor 4 alpha (HNF4a) (AID 2282982); conditions: HepG2 HNF4a transactivation reporter, mRNA readout
Hepatocyte nuclear factor 4-alpha (Homo sapiens), sequence (P41235 whole entry, looked up, the tested form may be a part): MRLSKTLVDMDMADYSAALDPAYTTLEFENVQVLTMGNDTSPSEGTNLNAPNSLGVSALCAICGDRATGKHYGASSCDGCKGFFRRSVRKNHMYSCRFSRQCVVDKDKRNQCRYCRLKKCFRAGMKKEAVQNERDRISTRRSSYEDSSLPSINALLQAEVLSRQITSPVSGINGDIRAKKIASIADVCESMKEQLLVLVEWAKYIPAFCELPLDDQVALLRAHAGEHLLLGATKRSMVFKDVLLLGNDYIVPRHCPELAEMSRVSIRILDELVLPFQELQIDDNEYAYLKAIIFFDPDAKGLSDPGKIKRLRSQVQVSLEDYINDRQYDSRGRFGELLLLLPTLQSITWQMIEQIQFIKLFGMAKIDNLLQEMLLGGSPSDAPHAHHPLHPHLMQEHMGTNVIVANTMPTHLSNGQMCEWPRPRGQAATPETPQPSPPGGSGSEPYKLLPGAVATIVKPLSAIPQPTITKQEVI
Outline: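 HepG2 cells transiently transfected with HNF4a-Gal4 chimera and GAL4-UAS reporter units, dosed for 24 h. Reporter mRNA measured by RT-PCR, fluorescent primer extension and capillary electrophoresis; gain-of-signal fitted relative to DMSO.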

[13] = ATG_M_06_TRANS: Attagene TRANS-FACTORIAL HepG2 Assay for M06 Transcription Factor (Internal Marker) (AID 2282983); conditions: HepG2 Attagene TRANS M06 internal marker reporter
Outline: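 After a 24 h chemical treatment of transfected HepG2, RNA underwent DNase I treatment, reverse transcription and reporter-specific PCR; labelled, HpaI-digested products were sized by capillary electrophoresis. Signal increase relative to DMSO defined activity.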

[14] = ATG_M_32_TRANS: Attagene TRANS-FACTORIAL HepG2 Assay for M32 Transcription Factor (Internal Marker) (AID 2282984); conditions: HepG2 Attagene TRANS M32 internal marker reporter;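 further: transcript level of a background control reporter unit measured by RT-PCR and capillary electrophoresis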
Outline: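 HepG2 cells transiently transfected with GAL4-UAS reporter units, dosed for 24 hours. Reporter mRNA quantified by RT-PCR, 6-FAM labelling, HpaI digestion and capillary electrophoresis; internal-marker signal fitted upward relative to DMSO.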

[15] = biological target: Transcriptional activator Myb (Homo sapiens) (UniProt P10242); assay: ATG_Myb_CIS: Attagene CIS-FACTORIAL HepG2 Assay for human Myeloblastosis (Myb) Proto-Oncogene Transcription Factor (AID 2282986; active means hit-call score of the fitted dose curve at least 0.9, where 1 is the maximum; inactive means score below 0.9); conditions: HepG2 Attagene CIS-FACTORIAL Myb reporter transcription; actives raise or lower the signal
Transcriptional activator Myb (Homo sapiens), sequence (P10242 whole entry, looked up): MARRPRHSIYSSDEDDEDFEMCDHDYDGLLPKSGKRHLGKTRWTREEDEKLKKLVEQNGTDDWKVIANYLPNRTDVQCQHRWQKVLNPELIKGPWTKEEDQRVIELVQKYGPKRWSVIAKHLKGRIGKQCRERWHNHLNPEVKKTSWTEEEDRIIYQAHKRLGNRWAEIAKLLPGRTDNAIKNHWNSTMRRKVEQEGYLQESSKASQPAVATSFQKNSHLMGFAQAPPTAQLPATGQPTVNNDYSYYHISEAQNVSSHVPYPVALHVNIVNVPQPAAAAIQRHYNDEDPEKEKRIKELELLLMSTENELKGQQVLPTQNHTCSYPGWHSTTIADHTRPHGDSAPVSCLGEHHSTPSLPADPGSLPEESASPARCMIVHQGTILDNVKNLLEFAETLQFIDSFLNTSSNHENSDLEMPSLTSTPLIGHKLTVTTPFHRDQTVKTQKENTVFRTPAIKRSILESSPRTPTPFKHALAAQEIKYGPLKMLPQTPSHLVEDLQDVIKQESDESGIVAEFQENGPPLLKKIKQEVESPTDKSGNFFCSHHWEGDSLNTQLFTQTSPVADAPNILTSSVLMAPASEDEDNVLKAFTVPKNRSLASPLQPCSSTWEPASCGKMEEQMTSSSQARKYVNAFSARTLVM
Outline: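 Transiently transfected HepG2 cells, treated 24 h. Reporter mRNA quantified by RT-PCR/capillary electrophoresis; bidirectional fit relative to DMSO.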

[16] = biological target: Oxysterols receptor LXR-alpha (Homo sapiens) (UniProt Q13133); assay: ATG_LXRa_TRANS: Attagene TRANS-FACTORIAL HepG2 Assay for human Liver X Receptor alpha (LXRa) (AID 2282980); conditions: HepG2 Attagene TRANS reporter, LXRa transactivation
Outline: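 Read-out: reporter transcript levels by RT-PCR plus capillary electrophoresis, fluorescence intensity. Transiently transfected HepG2, exogenous NR-GAL4 chimera, GAL4-UAS reporters; 24 h compound exposure. Activity = increase over DMSO negative control.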

[17] = biological target: Oxysterols receptor LXR-beta (Homo sapiens) (UniProt P55055); assay: ATG_LXRb_TRANS: Attagene TRANS-FACTORIAL HepG2 Assay for human Liver X Receptor beta (LXRb) (AID 2282981); conditions: HepG2 Attagene TRANS GAL4-LXRb reporter, mRNA
Oxysterols receptor LXR-beta (Homo sapiens), sequence (P55055 whole entry, looked up, the tested form may be a part): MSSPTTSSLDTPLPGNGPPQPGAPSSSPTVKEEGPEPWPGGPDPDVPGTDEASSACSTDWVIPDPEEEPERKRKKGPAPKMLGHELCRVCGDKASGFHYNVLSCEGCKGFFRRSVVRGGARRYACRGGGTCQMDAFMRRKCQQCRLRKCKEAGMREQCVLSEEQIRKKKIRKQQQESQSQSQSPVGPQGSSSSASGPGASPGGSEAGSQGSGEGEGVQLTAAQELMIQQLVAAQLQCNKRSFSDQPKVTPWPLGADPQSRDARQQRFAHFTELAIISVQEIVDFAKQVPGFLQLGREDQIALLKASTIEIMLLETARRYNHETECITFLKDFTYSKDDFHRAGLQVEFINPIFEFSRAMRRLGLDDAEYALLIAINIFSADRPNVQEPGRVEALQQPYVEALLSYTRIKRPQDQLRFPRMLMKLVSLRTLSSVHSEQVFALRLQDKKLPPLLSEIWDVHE
Outline: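 HepG2 cells transiently transfected with GAL4-UAS reporter units for chimeric NR-Gal4 proteins, dosed for 24 h. Reporter transcripts measured by RT-PCR and capillary electrophoresis; gain-of-signal fitting relative to DMSO.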

[18] = biological target: Glucocorticoid receptor (Homo sapiens) (UniProt P04150); assay: ATG_GR_TRANS: Attagene TRANS-FACTORIAL HepG2 Assay for human Glucocorticoid Receptor (GR) (AID 2282978); conditions: HepG2 Attagene TRANS GR reporter, mRNA transcription;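 further: activators score as hits since higher reporter transcript over DMSO is fitted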
Glucocorticoid receptor (Homo sapiens), sequence (P04150 whole entry, looked up, the tested form may be a part): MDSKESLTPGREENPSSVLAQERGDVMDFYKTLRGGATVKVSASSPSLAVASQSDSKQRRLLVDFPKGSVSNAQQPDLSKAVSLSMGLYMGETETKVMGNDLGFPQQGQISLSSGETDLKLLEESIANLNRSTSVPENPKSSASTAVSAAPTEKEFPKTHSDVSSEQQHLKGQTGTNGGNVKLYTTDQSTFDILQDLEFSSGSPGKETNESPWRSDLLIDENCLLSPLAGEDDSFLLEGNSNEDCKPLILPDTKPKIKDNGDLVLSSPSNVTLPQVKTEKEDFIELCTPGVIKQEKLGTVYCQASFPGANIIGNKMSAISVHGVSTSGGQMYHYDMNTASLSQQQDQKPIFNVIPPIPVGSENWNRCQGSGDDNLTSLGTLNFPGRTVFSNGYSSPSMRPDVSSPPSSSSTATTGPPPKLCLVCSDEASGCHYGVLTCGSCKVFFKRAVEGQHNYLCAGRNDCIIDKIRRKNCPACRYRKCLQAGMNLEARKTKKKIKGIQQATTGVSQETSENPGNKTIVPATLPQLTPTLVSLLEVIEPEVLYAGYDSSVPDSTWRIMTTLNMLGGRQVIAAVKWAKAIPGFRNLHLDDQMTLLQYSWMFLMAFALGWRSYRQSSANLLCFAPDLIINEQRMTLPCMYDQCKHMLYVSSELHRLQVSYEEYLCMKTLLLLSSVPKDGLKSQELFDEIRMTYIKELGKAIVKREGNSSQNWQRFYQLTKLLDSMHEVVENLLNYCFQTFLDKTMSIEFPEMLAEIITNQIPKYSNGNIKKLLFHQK
Outline: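 Reporter transcript levels, detected by fluorescence after RT-PCR and capillary electrophoresis, served as the endpoint. HepG2 cells bearing transfected GAL4-UAS reporters responsive to NR-GAL4 chimeras were incubated with compound 24 h; DMSO defined baseline.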

[19] = biological target: Nuclear receptor subfamily 4 group A member 2 (Homo sapiens) (UniProt P43354); assay: ATG_NURR1_TRANS: Attagene TRANS-FACTORIAL HepG2 Assay for human Nuclear Receptor Related Protein 1 (NURR1) (AID 2282985); conditions: HepG2 Attagene TRANS reporter, mRNA readout
Outline: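 HepG2 cells transiently transfected with NURR1-Gal4 chimera and GAL4-UAS reporter units; after 24 hr compound exposure, reporter mRNA quantified by RT-PCR and capillary electrophoresis; gain of signal fitted against DMSO.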

Measured: outcome

CCCCC(CC)COS(=O)(=O)O (stereo unspecified)
inactive: [1] | [2] | [3] | [4] | [5] | [6] | [7] | [8] | [9] | [10] | [11] | [12] | [13] | [14] | [15]

CCC[Si](OC)(OC)OC
inactive: [1] | [2] | [3] | [4] | [5] | [6] | [8] | [16] | [17] | [12] | [14] | [15]

Nc1ccc(O)c([N+](=O)[O-])c1
inactive: [1] | [2] | [3] | [4] | [5] | [6] | [10] | [16] | [17] | [12] | [13] | [15]

CCCCNS(=O)(=O)c1ccccc1
inactive: [1] | [2] | [3] | [4] | [5] | [7] | [8] | [11] | [16] | [17] | [12] | [13] | [14]

N#Cc1ccc(C(c2ccc(C#N)cc2)n2cncn2)cc1
inactive: [1] | [2] | [3] | [4] | [5] | [7] | [8] | [18] | [14] | [15]

CCOC(=O)/C=C\C(=O)OCC
inactive: [1] | [2] | [3] | [4] | [5] | [6] | [8] | [10] | [18] | [17] | [12] | [14] | [19] | [15]

c1ccc2cnccc2c1
inactive: [1] | [2] | [3] | [4] | [5] | [6] | [8] | [9] | [10] | [18] | [17] | [12] | [13] | [15]

Nc1ccnc(=O)[nH]1
inactive: [1] | [2] | [3] | [4] | [5] | [7] | [8] | [17] | [13] | [14]

CC1=CCC2CC1C2(C)C (stereo unspecified)
inactive: [1] | [2] | [3] | [4] | [5] | [7] | [8] | [9] | [12] | [13] | [19] | [15]

COC(=O)CC(C)CCC=C(C)C (stereo unspecified)
inactive: [1] | [2] | [3] | [4] | [5] | [6] | [7] | [9] | [10] | [18] | [11] | [16] | [17] | [12] | [14] | [15]

CC(C)C(=O)OCCc1ccccc1
inactive: [1] | [2] | [3] | [4] | [5] | [7] | [8] | [9] | [11] | [16] | [17] | [13] | [19]
